Tests used:
Assay in all cases: DAPPL (digital affinity profiling via proximity ligation, sequencing); 10 mM Tris-HCl pH 7.5, 50 mM NaCl, 1 mM DTT, 4% glycerol, room temperature, 30 min; GST-TFs on glutathione beads, 16-mer random dsDNA library, 0.1% formaldehyde crosslink after washing; high values mean tight binding
Details in all cases: protein: recombinant; tags: N-terminal GST; dsDNA, one strand shown
FLI1 = molecular target: T1, FLI1 (Homo sapiens, UniProt Q01543 1-452)
T1 sequence: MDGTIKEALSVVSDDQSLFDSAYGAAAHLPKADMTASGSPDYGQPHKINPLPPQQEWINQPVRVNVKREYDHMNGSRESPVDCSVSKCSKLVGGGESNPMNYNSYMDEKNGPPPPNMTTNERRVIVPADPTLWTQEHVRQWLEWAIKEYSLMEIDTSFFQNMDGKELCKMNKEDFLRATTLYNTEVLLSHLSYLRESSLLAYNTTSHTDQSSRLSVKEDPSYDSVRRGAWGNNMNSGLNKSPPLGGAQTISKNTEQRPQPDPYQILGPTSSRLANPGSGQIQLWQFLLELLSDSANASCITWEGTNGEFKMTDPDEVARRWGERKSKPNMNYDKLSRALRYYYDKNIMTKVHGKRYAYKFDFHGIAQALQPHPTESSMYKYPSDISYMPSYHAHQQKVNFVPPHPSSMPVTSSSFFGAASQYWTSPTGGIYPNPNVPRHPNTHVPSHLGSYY
How it was run: (§1)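 Each value of binding signal is a hexamer's read frequency for a factor divided by the same hexamer's frequency in the tag-only sample. Barcoded, bead-captured GST fusions of human transcription factors made in yeast were pooled with that sample and incubated with 200 nmole of a random double-stranded 16-mer DNA library in Tris/NaCl/DTT/glycerol buffer at room temperature for 30 min. Washing, 0.1% formaldehyde crosslinking, proximity ligation, PCR and Illumina NextSeq500 sequencing followed.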

ELK1 = molecular target: T2, ELK1 (Homo sapiens, UniProt P19419 1-428)
T2 sequence: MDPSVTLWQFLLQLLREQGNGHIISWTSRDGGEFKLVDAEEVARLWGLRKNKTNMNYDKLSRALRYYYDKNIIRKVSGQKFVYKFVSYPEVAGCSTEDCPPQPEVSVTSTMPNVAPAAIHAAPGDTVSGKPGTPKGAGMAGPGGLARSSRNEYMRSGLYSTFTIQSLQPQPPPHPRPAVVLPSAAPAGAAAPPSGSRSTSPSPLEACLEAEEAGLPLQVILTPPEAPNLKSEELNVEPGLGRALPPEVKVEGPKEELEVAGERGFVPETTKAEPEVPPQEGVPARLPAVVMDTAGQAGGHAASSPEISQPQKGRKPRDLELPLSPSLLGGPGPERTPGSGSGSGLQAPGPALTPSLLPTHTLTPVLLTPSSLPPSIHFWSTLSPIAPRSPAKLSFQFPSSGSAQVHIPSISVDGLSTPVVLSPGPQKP
How it was run: as §1

GABPA = molecular target: T3, GABPA (Homo sapiens, UniProt Q06546 1-454)
T3 sequence: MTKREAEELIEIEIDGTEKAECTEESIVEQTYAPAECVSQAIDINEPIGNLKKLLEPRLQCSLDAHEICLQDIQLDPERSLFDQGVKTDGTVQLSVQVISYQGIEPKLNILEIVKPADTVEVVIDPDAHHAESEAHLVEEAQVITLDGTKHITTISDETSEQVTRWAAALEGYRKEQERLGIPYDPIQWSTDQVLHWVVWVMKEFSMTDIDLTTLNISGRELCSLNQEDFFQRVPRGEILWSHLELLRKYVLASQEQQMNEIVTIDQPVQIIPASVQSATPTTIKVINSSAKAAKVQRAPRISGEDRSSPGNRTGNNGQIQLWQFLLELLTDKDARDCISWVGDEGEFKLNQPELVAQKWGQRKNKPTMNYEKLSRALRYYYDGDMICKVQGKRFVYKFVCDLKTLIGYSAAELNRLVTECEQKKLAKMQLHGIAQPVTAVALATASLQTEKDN
How it was run: as §1

ERG = molecular target: T4, ERG (Homo sapiens, UniProt P11308 1-479)
T4 sequence: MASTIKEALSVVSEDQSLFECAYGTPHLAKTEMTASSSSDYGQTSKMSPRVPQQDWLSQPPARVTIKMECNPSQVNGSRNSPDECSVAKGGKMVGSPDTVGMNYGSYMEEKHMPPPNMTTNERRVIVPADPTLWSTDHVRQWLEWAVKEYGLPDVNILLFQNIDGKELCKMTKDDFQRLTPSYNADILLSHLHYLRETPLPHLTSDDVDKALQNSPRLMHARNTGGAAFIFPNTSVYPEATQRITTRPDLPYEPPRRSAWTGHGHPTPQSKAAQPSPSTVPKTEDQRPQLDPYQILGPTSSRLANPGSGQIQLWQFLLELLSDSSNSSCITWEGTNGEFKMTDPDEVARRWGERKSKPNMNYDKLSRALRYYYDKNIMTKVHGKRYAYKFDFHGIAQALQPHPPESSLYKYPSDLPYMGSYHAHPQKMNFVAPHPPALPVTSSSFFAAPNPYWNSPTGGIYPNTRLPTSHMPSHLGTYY
How it was run: as §1

ELF1 = ELF1 (Homo sapiens, UniProt P32519 1-619)
Sequence of ELF1 (P32519 whole entry): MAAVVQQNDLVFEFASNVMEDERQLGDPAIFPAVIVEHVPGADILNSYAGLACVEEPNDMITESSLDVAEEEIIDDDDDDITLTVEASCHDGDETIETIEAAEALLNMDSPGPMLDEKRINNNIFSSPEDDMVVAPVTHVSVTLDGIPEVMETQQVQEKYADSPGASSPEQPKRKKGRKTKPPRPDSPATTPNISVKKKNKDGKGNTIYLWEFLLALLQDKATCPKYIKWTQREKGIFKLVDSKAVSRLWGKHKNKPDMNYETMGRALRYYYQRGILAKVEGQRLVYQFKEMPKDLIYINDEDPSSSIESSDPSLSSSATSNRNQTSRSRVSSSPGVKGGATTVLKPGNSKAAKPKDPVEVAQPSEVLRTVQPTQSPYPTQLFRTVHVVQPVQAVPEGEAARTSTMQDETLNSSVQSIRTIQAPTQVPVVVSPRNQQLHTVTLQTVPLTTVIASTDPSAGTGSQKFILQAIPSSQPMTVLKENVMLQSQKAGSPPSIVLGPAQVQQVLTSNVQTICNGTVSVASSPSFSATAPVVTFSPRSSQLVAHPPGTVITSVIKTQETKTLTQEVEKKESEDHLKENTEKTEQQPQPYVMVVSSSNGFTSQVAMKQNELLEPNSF
How it was run: as §1

EHF = molecular target: T5, EHF (Homo sapiens, UniProt Q9NZC4 1-300)
T5 sequence: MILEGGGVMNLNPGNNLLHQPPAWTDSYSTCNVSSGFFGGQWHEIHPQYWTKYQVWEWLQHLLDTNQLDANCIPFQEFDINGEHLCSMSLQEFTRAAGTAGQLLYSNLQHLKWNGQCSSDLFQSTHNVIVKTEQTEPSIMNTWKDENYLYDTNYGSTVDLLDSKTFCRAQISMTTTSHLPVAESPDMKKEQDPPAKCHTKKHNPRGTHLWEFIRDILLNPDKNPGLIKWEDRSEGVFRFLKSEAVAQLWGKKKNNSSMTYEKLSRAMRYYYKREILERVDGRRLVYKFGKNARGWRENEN
How it was run: as §1

SPI1 = SPI1 (Homo sapiens, UniProt P17947 1-270)
How it was run: as §1

SPIB = SPIB (Homo sapiens, UniProt Q01892 1-262)
Sequence of SPIB (Q01892 whole entry): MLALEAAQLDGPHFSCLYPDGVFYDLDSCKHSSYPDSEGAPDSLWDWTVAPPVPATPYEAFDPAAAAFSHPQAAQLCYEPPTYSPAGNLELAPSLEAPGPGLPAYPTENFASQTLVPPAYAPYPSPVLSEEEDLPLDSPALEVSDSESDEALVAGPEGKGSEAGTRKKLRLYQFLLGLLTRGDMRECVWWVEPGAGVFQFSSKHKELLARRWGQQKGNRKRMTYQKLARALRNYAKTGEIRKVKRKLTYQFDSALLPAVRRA
How it was run: as §1

ELK3 = molecular target: T6, ELK3 (Homo sapiens, UniProt P41970 1-407)
T6 sequence: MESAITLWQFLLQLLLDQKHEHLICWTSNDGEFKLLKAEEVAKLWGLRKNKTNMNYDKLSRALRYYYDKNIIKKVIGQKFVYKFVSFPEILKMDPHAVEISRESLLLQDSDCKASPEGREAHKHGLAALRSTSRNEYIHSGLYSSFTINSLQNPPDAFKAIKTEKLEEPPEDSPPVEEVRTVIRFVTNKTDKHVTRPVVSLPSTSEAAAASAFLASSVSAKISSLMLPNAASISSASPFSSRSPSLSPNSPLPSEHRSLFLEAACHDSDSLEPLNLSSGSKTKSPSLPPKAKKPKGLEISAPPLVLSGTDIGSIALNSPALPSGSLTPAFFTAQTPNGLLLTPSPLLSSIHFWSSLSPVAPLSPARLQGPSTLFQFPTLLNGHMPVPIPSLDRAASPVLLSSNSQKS
How it was run: as §1

| Sequence | binding signal (FLI1) | binding signal (ELK1) | binding signal (GABPA) | binding signal (ERG) | binding signal (ELF1) | binding signal (EHF) | binding signal (SPI1) | binding signal (SPIB) | binding signal (ELK3) |
| --- | --- | --- | --- | --- | --- | --- | --- | --- | --- |
| CATCTG | 1.24 fold enrichment (6-mer frequency, TF over GST control) | 1.23 fold enrichment (6-mer frequency, TF over GST control) | 1.37 fold enrichment (6-mer frequency, TF over GST control) | 1.16 fold enrichment (6-mer frequency, TF over GST control) | 1.33 fold enrichment (6-mer frequency, TF over GST control) | 1.31 fold enrichment (6-mer frequency, TF over GST control) | 1.08 fold enrichment (6-mer frequency, TF over GST control) | 1.28 fold enrichment (6-mer frequency, TF over GST control) | 1.25 fold enrichment (6-mer frequency, TF over GST control) |
| AGCATT | 1.12 fold enrichment (6-mer frequency, TF over GST control) | 1.13 fold enrichment (6-mer frequency, TF over GST control) | 1.11 fold enrichment (6-mer frequency, TF over GST control) | 1.09 fold enrichment (6-mer frequency, TF over GST control) | 1.1 fold enrichment (6-mer frequency, TF over GST control) | 1.08 fold enrichment (6-mer frequency, TF over GST control) | 1.03 fold enrichment (6-mer frequency, TF over GST control) | 1.05 fold enrichment (6-mer frequency, TF over GST control) | 1.07 fold enrichment (6-mer frequency, TF over GST control) |
| TTCATC | 1.36 fold enrichment (6-mer frequency, TF over GST control) | 1.28 fold enrichment (6-mer frequency, TF over GST control) | 1.29 fold enrichment (6-mer frequency, TF over GST control) | 1.22 fold enrichment (6-mer frequency, TF over GST control) | 1.27 fold enrichment (6-mer frequency, TF over GST control) | 1.14 fold enrichment (6-mer frequency, TF over GST control) | 1.27 fold enrichment (6-mer frequency, TF over GST control) | 1.28 fold enrichment (6-mer frequency, TF over GST control) | 1.32 fold enrichment (6-mer frequency, TF over GST control) |
| ATGTAT | 1.34 fold enrichment (6-mer frequency, TF over GST control) | 1.32 fold enrichment (6-mer frequency, TF over GST control) | 1.27 fold enrichment (6-mer frequency, TF over GST control) | 1.35 fold enrichment (6-mer frequency, TF over GST control) | 1.3 fold enrichment (6-mer frequency, TF over GST control) | 1.28 fold enrichment (6-mer frequency, TF over GST control) | 1.28 fold enrichment (6-mer frequency, TF over GST control) | 1.32 fold enrichment (6-mer frequency, TF over GST control) | 1.36 fold enrichment (6-mer frequency, TF over GST control) |
| CTATAG | 1.09 fold enrichment (6-mer frequency, TF over GST control) | 1.05 fold enrichment (6-mer frequency, TF over GST control) | 1.11 fold enrichment (6-mer frequency, TF over GST control) | 1.01 fold enrichment (6-mer frequency, TF over GST control) | 1.09 fold enrichment (6-mer frequency, TF over GST control) | 1.03 fold enrichment (6-mer frequency, TF over GST control) | 1.08 fold enrichment (6-mer frequency, TF over GST control) | 1.07 fold enrichment (6-mer frequency, TF over GST control) | 1.08 fold enrichment (6-mer frequency, TF over GST control) |
| GCTCGA | 1.22 fold enrichment (6-mer frequency, TF over GST control) | 1.12 fold enrichment (6-mer frequency, TF over GST control) | 1.15 fold enrichment (6-mer frequency, TF over GST control) | 1.2 fold enrichment (6-mer frequency, TF over GST control) | 1.21 fold enrichment (6-mer frequency, TF over GST control) | 1.19 fold enrichment (6-mer frequency, TF over GST control) | 1.22 fold enrichment (6-mer frequency, TF over GST control) | 1.24 fold enrichment (6-mer frequency, TF over GST control) | 1.13 fold enrichment (6-mer frequency, TF over GST control) |
| GCCACT | 1.17 fold enrichment (6-mer frequency, TF over GST control) | 1.2 fold enrichment (6-mer frequency, TF over GST control) | 1.16 fold enrichment (6-mer frequency, TF over GST control) | 1.23 fold enrichment (6-mer frequency, TF over GST control) | 1.23 fold enrichment (6-mer frequency, TF over GST control) | 1.1 fold enrichment (6-mer frequency, TF over GST control) | 1.17 fold enrichment (6-mer frequency, TF over GST control) | 1.06 fold enrichment (6-mer frequency, TF over GST control) | 1.26 fold enrichment (6-mer frequency, TF over GST control) |

From article PMC7862700, “An all-to-all approach to the identification of sequence-specific readers for epigenetic DNA modifications on cytosine”
